Hit rate of the full screen: of about 5,500 compounds, about 2,000 (36%) were called active. About 18% were inconclusive and are not listed. This is one part of the list. Unmarked numbers belong to inactive results. No stated cut-off is given here; in the data, active means normalized growth mostly below about 0.91 (no sharp cut-off); inconclusive means no clear call, values can overlap the other calls; inactive means mostly above about 0.92.
Assay: chemical genetic growth profiling, strain panel (AID 1159580);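 further: tested at 20 µM; growth read once vehicle control cultures reached saturation at 30 °C; 1 = growth at the plate median or of vehicle wells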
Conditions: S. cerevisiae deletion strains, growth OD

## CCOc1ccc(C(=O)c2ccc(OC)c(O)c2O)cc1
Locus YAL021C, strain ccr4, stronger effect = lower value
  normalized growth: 0.958
Locus YAL026C, strain drs2, stronger effect = lower value
  normalized growth: 0.966
Locus YAL030W, strain snc1, stronger effect = lower value
  normalized growth: 1.02
Locus YBL061C, strain skt5, stronger effect = lower value
  normalized growth: 0.994
Locus YBR009C, strain hhf1, stronger effect = lower value
  normalized growth: 0.962
Locus YBR023C, strain chs3, stronger effect = lower value
  normalized growth: 0.977
Locus YBR171W, strain sec66, stronger effect = lower value
  normalized growth: 1.02
Locus YBR231C, strain swc5, stronger effect = lower value
  normalized growth: 0.939
Locus YBR279W, strain paf1, stronger effect = lower value
  normalized growth: 0.973
Locus YCL011C, strain gbp2, stronger effect = lower value
  normalized growth: 0.991
Locus YCL016C, strain dcc1, stronger effect = lower value
  normalized growth: 0.973
Locus YCL061C, strain MRC1, stronger effect = lower value
  normalized growth: 0.993
Locus YCL069W, strain vba3, stronger effect = lower value
  normalized growth: 1.01
Locus YCR088W, strain abp1, stronger effect = lower value
  normalized growth: 1.02
Locus YDL005C, strain med2, stronger effect = lower value
  normalized growth: 1.05
Locus YDL040C, strain nat1, stronger effect = lower value
  normalized growth: 1.01
Locus YDR001C, strain nth1, stronger effect = lower value
  normalized growth: 1.03
Locus YDR069C, strain doa4, stronger effect = lower value
  normalized growth: 0.974
Locus YDR137W, strain rgp1, stronger effect = lower value
  normalized growth: 0.913
Locus YDR159W, strain sac3, stronger effect = lower value
  normalized growth: 1.05
Locus YDR195W, strain ref2
  normalized growth: 1.15 [resistant] (active)
Locus YDR297W, strain sur2, stronger effect = lower value
  normalized growth: 1.01
Locus YDR334W, strain swr1, stronger effect = lower value
  normalized growth: 1.02
Locus YDR335W, strain msn5, stronger effect = lower value
  normalized growth: 0.993
Locus YDR392W, strain spt3, stronger effect = lower value
  normalized growth: 0.795
Locus YEL003W, strain gim4, stronger effect = lower value
  normalized growth: 0.964
Locus YEL037C, strain rad23, stronger effect = lower value
  normalized growth: 1.01
Locus YEL061C, strain CIN8 (second series), stronger effect = lower value
  normalized growth: 1.02
Locus YER015W, strain faa2, stronger effect = lower value
  normalized growth: 0.934
Locus YER016W, strain bim1, stronger effect = lower value
  normalized growth: 1.01
Locus YER111C, strain swi4, stronger effect = lower value
  normalized growth: 1.03
Locus YER155C, strain BEM2 (second series), stronger effect = lower value
  normalized growth: 0.842 (active)
Locus YFR010W, strain ubp6, stronger effect = lower value
  normalized growth: 1.01
Locus YGL167C, strain pmr1, stronger effect = lower value
  normalized growth: 0.997
Locus YGL173C, strain kem1, stronger effect = lower value
  normalized growth: 0.999
Locus YGL227W, strain vid30, stronger effect = lower value
  normalized growth: 1.03
Locus YGL240W, strain doc1, stronger effect = lower value
  normalized growth: 0.982
Locus YGL253W, strain hxk2, stronger effect = lower value
  normalized growth: 1
Locus YHR013C, strain ard1, stronger effect = lower value
  normalized growth: 0.961
Locus YHR027C, strain rpn1, stronger effect = lower value
  normalized growth: 1.01
Locus YHR030C, strain SLT2, stronger effect = lower value
  normalized growth: 0.892
Locus YHR079C, strain IRE1, stronger effect = lower value
  normalized growth: 0.913
Locus YHR142W, strain chs7, stronger effect = lower value
  normalized growth: 0.963
Locus YJL092W, strain hpr5, stronger effect = lower value
  normalized growth: 1.02
Locus YJL095W, strain BCK1 (second series), stronger effect = lower value
  normalized growth: 0.987
Locus YJL095W, strain BCK1, stronger effect = lower value
  normalized growth: 0.923
Locus YJL115W, strain asf1, stronger effect = lower value
  normalized growth: 1.04
Locus YJL129C, strain trk1, stronger effect = lower value
  normalized growth: 1.04
Locus YJL154C, strain vps35, stronger effect = lower value
  normalized growth: 1.03
Locus YJL164C, strain tpk1, stronger effect = lower value
  normalized growth: 0.964
Locus YJL166W, strain qcr8, stronger effect = lower value
  normalized growth: 0.959
Locus YJL187C, strain SWE1, stronger effect = lower value
  normalized growth: 1
Locus YJR066W, strain TOR1, stronger effect = lower value
  normalized growth: 0.826
Locus YKL160W, strain elf1, stronger effect = lower value
  normalized growth: 0.951
Locus YKR026C, strain gcn3, stronger effect = lower value
  normalized growth: 1.03
Locus YKR091W, strain srl3, stronger effect = lower value
  normalized growth: 1.02
Locus YLL001W, strain dnm1, stronger effect = lower value
  normalized growth: 0.981
Locus YLL026W, stronger effect = lower value
  normalized growth: 1.03
Locus YLL041C, strain sdh2, stronger effect = lower value
  normalized growth: 1.01
Locus YLR027C, strain aat2, stronger effect = lower value
  normalized growth: 0.986
Locus YLR113W, strain HOG1, stronger effect = lower value
  normalized growth: 0.953
Locus YLR221C, strain rsa3, stronger effect = lower value
  normalized growth: 0.977
Locus YLR258W, strain gsy2, stronger effect = lower value
  normalized growth: 1
Locus YLR262C, strain YPT6 (second series), stronger effect = lower value
  normalized growth: 0.875
Locus YLR320W, strain mms22, stronger effect = lower value
  normalized growth: 0.949
Locus YLR342W, strain FKS1, stronger effect = lower value
  normalized growth: 0.958
Locus YLR357W, strain rsc2, stronger effect = lower value
  normalized growth: 0.949
Locus YLR370C, strain arc18, stronger effect = lower value
  normalized growth: 1.02
Locus YLR384C, strain iki3, stronger effect = lower value
  normalized growth: 1.02
Locus YML120C, strain ndi1, stronger effect = lower value
  normalized growth: 0.997
Locus YMR058W, strain fet3, stronger effect = lower value
  normalized growth: 0.818 (active)
Locus YMR125W, strain sto1, stronger effect = lower value
  normalized growth: 1.02
Locus YMR129W, stronger effect = lower value
  normalized growth: 1.01
Locus YMR205C, strain PFK2, stronger effect = lower value
  normalized growth: 1.01
Locus YMR231W, strain pep5, stronger effect = lower value
  normalized growth: 0.992
Locus YNL071W, strain lat1, stronger effect = lower value
  normalized growth: 0.972
Locus YNL183C, strain NPR1, stronger effect = lower value
  normalized growth: 0.866
Locus YNL209W, strain ssb2, stronger effect = lower value
  normalized growth: 0.909 (active)
Locus YNL248C, strain rpa49, stronger effect = lower value
  normalized growth: 1.03
Locus YNL322C, strain KRE1 (second series), stronger effect = lower value
  normalized growth: 1.03
Locus YNR049C, strain mso1, stronger effect = lower value
  normalized growth: 1.06
Locus YOR001W, strain rrp6, stronger effect = lower value
  normalized growth: 0.996
Locus YOR070C, strain gyp1, stronger effect = lower value
  normalized growth: 0.989
Locus YOR080W, strain dia2, stronger effect = lower value
  normalized growth: 1.04
Locus YOR083W, strain WHI5, stronger effect = lower value
  normalized growth: 0.953
Locus YOR106W, strain vam3, stronger effect = lower value
  normalized growth: 0.892
Locus YOR231W, strain MKK1, stronger effect = lower value
  normalized growth: 0.94
Locus YOR265W, strain rbl2, stronger effect = lower value
  normalized growth: 1.01
Locus YOR270C, strain vph1, stronger effect = lower value
  normalized growth: 0.918
Locus YOR290C, strain snf2, stronger effect = lower value
  normalized growth: 0.955
Locus YPL051W, strain arl3, stronger effect = lower value
  normalized growth: 0.878 (active)
Locus YPL078C, strain atp4, stronger effect = lower value
  normalized growth: 0.957
Locus YPL106C, strain sse1, stronger effect = lower value
  normalized growth: 0.957
Locus YPL240C, strain hsp82, stronger effect = lower value
  normalized growth: 1.01
Locus YPL256C, strain CLN2, stronger effect = lower value
  normalized growth: 0.954
